Results reported in PubChem BioAssay (NCI).
Compounds without any hit were thinned out: in the full panel of roughly 83,000, 20% have a hit.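 Assay: single dose, 48 h. Readout: percent growth (0 = no net growth; negative = cell death). Active: <10.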 Active and inactive are the calls of the source.

Each compound was assayed on M14 melanoma (assay: NCI-60 one-dose screen, 48 h (100 = growth as untreated, 0 = no growth, -100 = all killed)). Settings: 10 µM unless noted.
For COc1cccc(/C=C2\Oc3cc(OCCN4CCCC4)ccc3C2=O)c1, the growth was 98.7% (inactive).
In the case of COc1ccc(-c2nc3ccc(-c4nc5ccc(N6CCN(c7ccncc7)CC6)cc5[nH]4)cc3[nH]2)cc1OC, the growth was 13.6% (inactive).
Cc1ccc(C2=NN3C(C2)c2cc(Br)ccc2OC32CCN(Cc3ccccc3)CC2)o1 (centres undefined) was tested, and the growth was 106% (inactive).
With COc1cc2c(cc1-c1c(C)noc1C)ncc1nc(-c3ccccn3)n([C@H](C)COC(F)F)c12 the growth was 49.5% (inactive).
In the case of Cc1oc(-c2ccc(Cl)cc2Cl)cc1C(=O)Nc1nccs1, the growth was 99.5% (inactive).
For COc1ccc2c(c1)c(-c1nonc1-c1cn(C)c3ccccc13)cn2C, the growth was 24.4% (inactive).
With COC(=O)c1ccc(NC(=O)c2ccc(-c3cccc([N+](=O)[O-])c3)o2)cc1 the growth was 101% (inactive).
With COc1cccc(C2=NN3C(C2)c2cc(Br)cc(OC)c2OC32CCN(Cc3ccccc3)CC2)c1 (centres undefined) the growth was 107% (inactive).
In the case of O=C1c2cc3c(cc2-c2c1c1cc(F)c(F)cc1c(=O)n2CCCn1ccnc1)OCO3, the growth was 8.25% (active).
In the case of Cc1ccc2c(C(C[N+](=O)[O-])c3ccccc3F)c(-c3ccccc3)[nH]c2c1 (centres undefined), the growth was 26.2% (inactive).
With Cc1ccccc1COc1ccc(-c2onc(C)c2-c2ccc(Cl)cc2)cc1 the growth was 32.2% (inactive).
For COC[C@H](C)n1c(C2CCOCC2)nc2cnc3cc(-c4c(C)noc4C)c(OC)cc3c21, the growth was 42.5% (inactive).
With C#CCOc1ccc2ncnc(NCc3cccc(NC(=O)CCl)c3)c2c1 the growth was 51.3% [8.25 µM] (inactive).
In the case of COc1cc(-c2nn(C)nc2-c2cc3ccccc3s2)cc(OC)c1OC, the growth was 10.9% (inactive).
For O=C1NC(=S)N[C@H]1CC(=O)n1cnc2ccccc21, the growth was 96.8% (inactive).
With O=S(=O)(Nc1ccc(I)cc1F)c1ccc(-c2cnc(C3CC3)o2)cc1 the growth was 37.4% (inactive).
CC[C@@H](C(=O)[C@@H](C)[C@@H](O)[C@H](C)[C@@H]1O[C@@H]([C@@H](CC)C(=O)O)CC[C@@H]1C)[C@H]1OC2(C=C[C@@H](O)[C@]3(CC[C@@](C)([C@H]4CC[C@](O)(CC)[C@H](C)O4)O3)O2)[C@H](C)C[C@@H]1C (some centres undefined) was tested, and the growth was -86.7% (active).
For CCOC(=O)c1csc(NC(=O)COc2cccc(/C=C3\CSc4ccccc4C3=O)c2)n1, the growth was -58.5% (active).
With CN1CCN(c2ccc3nc(-c4ccc(OCCCCN5CCN(CCCCN6C(=O)c7cccc8cccc(c78)C6=O)CC5)cc4)[nH]c3c2)CC1 the growth was 94.9% (inactive).
For Cc1ncc(C(=O)Nc2ccc(CN3CCN(C)CC3)c(C(F)(F)F)c2)cc1C#Cc1cnc2cccnn12, the growth was -79.9% (active).
With Cc1nc2c3c(-c4ccccc4)c(-c4ccccc4)oc3ncn2n1 the growth was 102% (inactive).
With O=C(N/N=C/c1ccccc1O)c1ccccc1Nc1ccnc(C(F)(F)F)c1 the growth was -14.3% (active).
In the case of COC(=O)[C@]12CCC(C)(C)C[C@H]1[C@H]1C(=O)C[C@@H]3[C@@]4(C)c5c([nH]c6ccccc6c5=O)C(C)(C)[C@@H]4CC[C@@]3(C)[C@]1(C)CC2, the growth was 29% (inactive).
In the case of COc1ccc(-c2n[nH]nc2-c2csc3ccccc23)cc1OC, the growth was 7.35% (active).
In the case of O=C1c2ccccc2C(=O)c2c(N=Nc3[nH]c(=S)[nH]c3O)cccc21, the growth was -15.8% (active).
In the case of Cn1c(NCCc2ccc(O)c(O)c2)nc2c1c(=O)n(Cc1ccc(Br)cc1)c(=O)n2C, the growth was 96.5% (inactive).
In the case of Cc1ccc(/C=C2\SC(=S)N(CC(=O)NCCCN3CCOCC3)C2=O)cc1, the growth was 102% (inactive).
Cc1ccc(C2Oc3ccccc3C3CC(c4cccs4)=NN32)cc1 (centres undefined) was tested, and the growth was 99.3% (inactive).
For C=CC(=O)Nc1cccc(-c2nc(SC)nc(NCCc3ccc(OC)c(OC)c3)c2C#N)c1, the growth was 26.9% (inactive).
With Cc1nc(/N=C(\N)NC(=O)Nc2cccc([N+](=O)[O-])c2)sc1C the growth was 57.1% (inactive).
COc1ccc(-n2nc(C)c3c(Nc4ccc(NC(=O)Nc5ccc(Cl)c(C(F)(F)F)c5)cc4)ncnc32)cc1 was tested, and the growth was -26.9% (active).
O=C(/C=C/c1cccc([N+](=O)[O-])c1)c1ccc(O)c(CN2CCN(c3cc4c(cc3F)c(=O)c(C(=O)O)cn4C3CC3)CC2)c1 was tested, and the growth was 9.3% (active).
CCC([N+](=O)[O-])S(=O)(=O)c1ccc(C)cc1 (centres undefined) was tested, and the growth was 103% (inactive).
In the case of Cc1cn2c(/C=C3/C(=O)Nc4c3ccc3ccccc43)c(C(F)(F)F)nc2s1, the growth was 8.69% (active).
In the case of O=C1c2cc3c(cc2-c2c1c1ccc(F)cc1c(=O)n2C[C@H](O)[C@@H](O)[C@H](O)CO)OCO3, the growth was -14% (active).
For O=C(Nc1cccc2[nH]c(C(F)(F)F)nc12)c1ccc(-n2cnnn2)cc1, the growth was 107% (inactive).
In the case of Fc1ccc(CNc2cccc3[nH]c(C(F)(F)F)nc23)cc1, the growth was 109% (inactive).
O=C1c2cc3c(cc2-c2c1c1ccc(F)cc1c(=O)n2CCCNCCO)OCO3 was tested, and the growth was -39.7% (active).
N#CN1CC[C@H](C(=O)Nc2cc3cc(C(N)=O)ccc3cn2)C1 was tested, and the growth was -26.5% (active).
